# Most compounds without a hit are left out; they make up all but 17% or so of the library.
# HT1080 IDH1KD tx: kills HT-1080 cells with IDH1 knockdown | HT-1080 IDH1 knockdown viability, ATP luminescence, 48 h | Potency, µM (highest dose often 46.1 µM), for inactives: top-dose activity, negative = toxicity, usual class: cytotoxic | 360,000 compounds, 2% hits;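 further: 0% = DMSO wells and -100% = cell-free medium wells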
#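 % activity derives from luminescence (CellTiter-Glo), normalised to DMSO and no-cell wells. HT-1080-IDH1KD cells, 750/well, had 48 h compound exposure at 37 °C.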
# HepG2 tox: counter-screen for TGF-b inhibitors: cytotoxicity in HepG2 cells. HepG2 CAGA-GFP viability, ATP luminescence, 18 h. Potency, µM (highest dose often 46.1 µM), for the others: at the top dose activity change, negative = cytotoxicity, most hits filed as cytotoxic. 410,000 compounds, 0.76% hits
#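 HepG2 CAGA-GFP cells (1000/well, DMEM with 1% FBS) received compound, then TGF-beta at 500 pg/mL final, and were incubated 18 hours at 37 degrees C. Viability was read by CellTiter-Glo luminescence. Media-only wells were set as complete cell-killing and DMSO as no toxicity.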
# DT40 TDP1 no CPT: qHTS for Inhibitors of human tyrosyl-DNA phosphodiesterase 1 (TDP1): qHTS in cells in absence of CPT. Potency, µM (top dose mostly 46.2 µM), inactives show top-dose activity change, negative = growth inhibition, usual class: inhibitors. 420,000 compounds, 15% hits. DT40 Tdp1-/- hTDP1 cells, no CPT, ATP luminescence, 48 h. AID 686978, 2013; further: on the % scale 0 is the no-effect control and ±100 the full control effect; nearly all actives have a fitted effect of over 55% in size
#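 Chicken DT40 Tdp1-/- cells complemented with human TDP1, screened without camptothecin (DMSO vehicle only), 400 cells/well. Compounds pin-transferred, cells incubated at 37 °C for at least 48 hr. Growth read as ATP-dependent luminescence (CellTiter-Glo, 30 min at RT).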
# DT40 TDP1 CPT: DT40-hTDP1 cell growth loss with CPT | Potency, µM (highest dose often 46.2 µM), inactives show at the highest dose activity change, negative = growth inhibition, usual class: inhibitors | chicken DT40 Tdp1-/-;hTDP1 cells + 20 nM CPT, ATP luminescence, 48 h | 420,000 compounds, 12% hits; further: on the % scale 0 is the no-effect control and ±100 the full control effect; nearly all actives have a fitted effect of over 55% in size
#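 Cell growth measured by CellTiter-Glo luminescence after a minimum 48 h, 37 C compound exposure with 20 nM CPT in Tdp1-knockout DT40 cells stably expressing hTDP1, seeded 400/well; qHTS titration format.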
# TGFb inhibitor: TGF-b pathway inhibition | HepG2 CAGA-GFP TGF-b/SMAD3 reporter, GFP fluorescence, 18 h; TGF-beta stimulated, 500 pg/mL final | Potency, µM (top dose mostly 46.1 µM), for the others: at the highest dose activity, negative = inhibition, most hits filed as inhibitors | 410,000 compounds, 1.2% hits | AID 588855; further: on the % scale 0 is the no-effect control and ±100 the full control effect; nearly all actives have a fitted effect of over 65% in size
#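 Smad-responsive CAGA-GFP expression was quantified in HEPG2 cells exposed to compounds and 500 pg/mL final TGF-beta for 18 h at 37 degrees C; unstimulated wells defined full inhibition.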
# HT1080-NT tox: kills 2HG-producing HT-1080-NT fibrosarcoma cells; HT-1080-NT fibrosarcoma viability, CellTiter-Glo ATP luminescence, 48 h; 360,000 compounds, 1.6% hits; Potency, µM (series often up to 46.1 µM), inactives show at the highest dose activity, negative = less viability, most hits filed as cytotoxic;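 further: NT is the 2HG producing partner of a matched IDH1 knockdown line; 0% = DMSO-treated cells and -100% = media-only wells without cells; nearly all actives have a fitted effect of over 55% in size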
#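 Viability by CellTiter-Glo luminescence after 48 h compound exposure at 37C of HT-1080-NT cells (750/well, RPMI, 5% FBS). % activity scaled between DMSO wells and medium-only wells, then curve-fitted and categorized by curve class.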
# Numbers without * were called inactive; ? = inconclusive; . = no result given; [ ] = dose if it differs, or a comment. The call rests on the fitted dose curve; in most records, active means well fitted curve in the direction sought with a large enough effect; inconclusive means small, poorly fitted or top-dose-only effect, or another doubt; inactive means no such curve, though single readings can be large; an effect the other way counts as inactive or inconclusive. Potency means the concentration at half of the fitted maximal effect.
SMILES,HT1080 IDH1KD tx,HepG2 tox,DT40 TDP1 no CPT,DT40 TDP1 CPT,TGFb inhibitor,HT1080-NT tox
COc1ccc(C(=O)OCCN2CCN(C3=NS(=O)(=O)c4ccccc43)CC2)cc1OC,2.7%,-2.3%,-23.8%,-23.5%,-0.8%,-4.1%
Cc1ccc2nc(-c3ccco3)c(Cc3ccccc3)n2c1,23.1µM*,-15.2%,?,?,?,?
CC(Oc1cccc(Cl)c1)C(=O)N(C)CC(=O)Nc1ccc(N2CCOCC2)cc1 (stereo not drawn),-16.8%,-17.1%,16.4µM*,13µM*,0.0%,-15.6%
Cc1ccc(S(=O)(=O)NCc2ccc(C(=O)N3CCN(Cc4ccccc4)CC3)cc2)cc1,-19.3%,-28.6%,?,?,?,?
Cc1ccc(Cl)cc1N1C(=O)CC(Sc2ncccn2)C1=O (stereo not drawn),-0.6%,-43.0%,20.6µM*,?,-2.8%,-12.0%
COc1ccccc1/C=C1\C=Cc2ccccc21,.,-13.3%,?,?,-17.5%,.
C/C(=N\NC(N)=S)c1ccc2c(c1)OCCO2,2.8%,-6.8%,?,-23.4%,6.7%,1.9%
COc1ccc(-c2cnc3c(NC=O)cc(-c4cc(OC)c(OC)c(OC)c4)cn23)cc1OC,?,-24.2%,5.17µM*,6.51µM*,46.1%,?
O=C(CC1OC(=O)c2ccccc21)Nc1ccc(Cl)c(S(=O)(=O)N2CCCCC2)c1 (stereo not drawn),-20.8%,8.91µM*,?,?,0.0%,-7.2%
COc1ccc(Nc2ncnc3scc(-c4ccc(OC)cc4)c23)cc1,?,-26.7%,4.61µM*,2.91µM*,?,?
COc1ccccc1NC(=O)Cn1c(O)c(N=NC(=O)c2ccccc2O)c2ccccc21,0.2%,-91.5%,1.84µM*,0.92µM*,-5.1%,-5.4%
Cc1cc(OCCN2CCC(Cc3ccccc3)CC2)ccc1[N+](=O)[O-],?,-46.5%,?,?,?,?
Cc1ccc(C)c(N(CC(=O)NC2CCCC2)C(=O)c2oc(C(C)(C)C)cc2C)c1,?,22.4µM*,9.2µM*,8.2µM*,?,?
CCOc1ccc(NS(=O)(=O)c2cc3c(cc2C)N(C)CCO3)cc1,-13.6%,-30.9%,20.6µM*,20.6µM*,-9.2%,-12.9%
Cc1ccc(S(=O)(=O)N2CCCC(c3nc4c(nnn4Cc4ccc(OC(F)(F)F)cc4)c(=O)[nH]3)C2)cc1 (stereo not drawn),.,-6.8%,-12.5%,-6.4%,2.7%,.
CCOC(=O)C1=CN(Cc2ccco2)S(=O)(=O)N(C)C1CC (stereo not drawn),-1.8%,-21.0%,-25.7%,?,?,-7.1%
CCCN(CCC)CCNC(=O)c1cc(Sc2ccc(Cl)cc2)nc2ccccc12,.,-3.5%,18.4µM*,16.4µM*,2.0%,.
C[C@H](CO)N1C[C@H](C)[C@@H](CN(C)C(=O)Nc2ccc(C(F)(F)F)cc2)Oc2c(NS(=O)(=O)c3ccccc3)cccc2C1=O,-3.2%,-3.3%,-25.6%,-0.4%,-3.1%,-4.8%
CN(C(=O)COC(=O)c1cccc(Cl)c1)C1CCS(=O)(=O)C1 (stereo not drawn),0.0%,-0.6%,-2.5%,-4.1%,21.9%,-1.6%
O=C(c1ccc(CNS(=O)(=O)c2ccc(F)cc2)cc1)N1CCCCCC1,3.0%,-2.7%,14.6µM*,?,-12.6%,3.1%
COC(=O)C1=C(C)N(Cc2ccccc2)C(=NCc2cccc(C(F)(F)F)c2)N[C@H]1c1cccc(F)c1,?,14.1µM*,6.51µM*,6.51µM*,?,?
CCN1CCN(CCCNC(=O)Cn2c(-c3cccs3)cc3cc(Cl)ccc32)CC1,.,-58.4%,?,?,?,.
O=C(CSc1nncn1-c1cccnc1)Nc1cccc(C(F)(F)F)c1,-7.8%,-40.6%,?,3.9%,0.0%,-0.3%
Cc1cccc(CNc2ncncc2-c2cccnc2)c1,.,.,-11.4%,-6.5%,.,.
COc1ccc(CCN2CC(C(=O)NCc3nc(C)c(C)s3)CCC2=O)cc1 (stereo not drawn),-8.0%,0.7%,-14.6%,-29.8%,-23.8%,-3.0%
SMILES,HT1080 IDH1KD tx,HepG2 tox,DT40 TDP1 no CPT,DT40 TDP1 CPT,TGFb inhibitor,HT1080-NT tox
CC(=O)c1ccc(-c2ccc([C@H]3[C@@H]4C=CCC[C@@]4(C)C(=O)N3Cc3ccccc3)c(F)c2)cc1,?,-14.5%,16.4µM*,20.6µM*,?,?
Cc1ccc(CN2CCSc3ccc(C(=O)NCc4cccnc4)cc32)cc1,-5.3%,-13.9%,?,23.1µM*,?,-14.9%
O=C(Nc1ccc2c(c1)[C@@H]1C[C@@H](CC(=O)N3CCOCC3)O[C@@H](CO)[C@@H]1O2)NC1CCCC1,6.8%,1.5%,3.3%,4.6%,1.3%,6.3%
CC(Oc1cccc(Cl)c1)C(=O)Nc1cc(Cl)ccc1N1CCOCC1 (stereo not drawn),4.5%,-21.9%,?,20.6µM*,-27.6%,6.3%
CC(=O)c1cccc(Nc2nc(-c3cccc([N+](=O)[O-])c3)cs2)c1,?,-3.5%,?,?,-15.9%,-15.7%
COc1ccc(Cl)cc1NC(=O)c1ccoc1C,-3.5%,-7.2%,-12.2%,-14.9%,31.0%,-6.6%
O=C(/C=C/c1cccc(F)c1)Nc1ccc(S(=O)(=O)N2CCOCC2)cc1,-5.8%,-1.5%,?,?,4.8%,-5.7%
O=C(Cn1c(-c2cccs2)cc2ccccc21)NCCCN1CCN(c2ccccc2F)CC1,.,-51.0%,16.4µM*,23.1µM*,?,.
O=C(c1ccc(Cl)cc1)N1CCc2ccccc21,6.9%,-8.8%,?,?,-12.7%,0.8%
COc1ccc(C(=O)c2ccc(Cl)cc2)cc1,6.5%,-2.9%,?,-12.3%,?,?
O=C(O)CCS(=O)(=O)c1cc(Br)cc2c1N(C(=O)C1CC1)CC2,7.4%,-7.7%,8.3%,19.6%,7.4%,22.0%
COC(=O)[C@@]1(Cc2ccccc2)[C@H]2C(=O)N(Cc3ccccc3)C(=O)[C@H]2[C@H]2CN=C(SCc3ccc(Cl)cc3)N21,-6.0%,-26.6%,?,?,?,-0.7%
COc1cc(C2Nc3cc(C)c(C)cc3NC3=C2C(=O)CC(C)(C)C3)ccc1OC(C)=O (stereo not drawn),1.6%,-4.3%,23.2%,-20.5%,-4.5%,7.3%
CCOC(=O)c1c(-c2ccccc2)nc2ccc(Cl)cn12,3.8%,-18.8%,16.4µM*,?,-19.2%,5.9%
COc1cc(/C=N/NC(=O)c2cc3ccccc3[nH]2)ccc1O,-8.1%,-26.5%,-1.6%,4.2%,-1.1%,-9.9%
O=C(Nc1cccnc1)Nc1cc(Cl)cc(Cl)c1,-8.1%,-36.2%,23.1µM*,10.3µM*,?,1.3%
CCOc1ccc(Sc2cc(C(=O)NCCCOC)c3ccccc3n2)cc1,.,-20.3%,16.4µM*,20.6µM*,0.0%,.
